Source: PubChem BioAssay (NCI)
Several values for one entry are separate records, joined by “and”; a condition that tells them apart may be missing. Equal entries are not always repeated. This is part of a sample that, as a whole, favours compounds with a hit. Of some 83,000 tested, about 20% had one in any assay.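 Note: values are percent growth. 100 is the growth of untreated cells, values between 100 and 0 indicate rising inhibition; between -100 and 0 indicates cell death.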 Unmarked numbers belong to inactive results. Activity calls are given as the source filed them.

Each molecule was assayed on EKVX NSCLC (assay: NCI-60 one-dose screen, 48 h (100 = growth as untreated, 0 = no growth, -100 = all killed)). Conditions: 10 µM unless noted.
Method: Growth inhibition of the EKVX human Non-Small Cell Lung tumor cell line is measured as a screen for anti-cancer activity. Cells are grown in 96 well plates and exposed to the test compound for 48 hours. Compounds are tested at a single concentration, which is 10^-5 M for most compounds. The reported endpoint is percent growth (GI% or GIPRCNT), where numbers from 0 - 100% represent growth inhibition, and numbers from -100% - 0 represent cell death. For example, a value of 40 represents 60% growth inhibition. A value of 0 means no net growth occurred over the course of the experiment. A value of -40 indicates 40% of cells at the beginning of the experiment died by the end of the experiment. A value of -100 means all cells are dead at the end of the experiment.
NCI-60 Human Tumor Cell Lines Screen was performed using the standard one-dose NCI protocol, which is described in more detail at https://dtp.cancer.gov/discovery_development/nci-60/default.htm.
Compounds with GIPRCNT values below 10 were considered active. Activity score was based on GIPRCNT using the following formula: […]
Score is 0 for GIPRCNT values of 100 or above, 50 for GIPRCNT values of 0, and 100 for GIPRCNT values of -100.
`Nc1nc(-c2ccccn2)cc(-c2cc(-c3ccccn3)nc(N)n2)n1` showed a growth of 102%. Molecule `CC1NC(C)c2ccc3ccccc3c2O1` (stereo not given) has a growth of 123%. Molecule `C/C(CC(C)C)=N/NC(N)=S` has a growth of 59.6%. For `Nc1ccc(O)c(C(=O)O)c1`, the growth was 101% and 99.5% and 106%. `Cc1ccc([N+](=O)[O-])cc1Br` gave a growth of 101%. `Cc1c(Cl)c(C)c(Cc2c(C)c(Cl)c(C)c(Cl)c2O)c(O)c1Cl` was tested, and the growth was 3.88% (active). `CCCCNC(=O)c1ccccc1C` gave a growth of 94.9%. In the case of `Cc1cc(NC(=O)NC(=O)c2ccccc2N(C)C)ccc1Oc1ncc(Br)cn1`, the growth is reported as 47.7% and 42.5%. Work on `COCCNC(C)=O` yielded a growth of 105%. In the case of `CN(C)C(=N)N=C(N)N`, the growth is reported as 113%. `N=c1sc2ccccc2n1CC(=O)O` gave a growth of 104%. With `CS(=O)(=O)c1nsc(N)n1` the growth was 108%. `CCOc1ccc(/C=C\C(=O)O)cc1` was tested, and the growth was 115%. `CCOC(=O)C1=CC(=O)CC(C)(C)O1` was tested, and the growth was 104% and 126%. For `S=c1nn[nH]n1C1CCCCC1`, the growth was 106%. For `CCN(CC)Cc1cc2[nH]c3c4ccc(Cl)cc4ncc3c2cc1OC`, the growth was 83.5% and 75%. With `O=C(NC(=O)c1ccc(F)c(Cl)c1)NC1CC1` the growth was 89.6%. For `C=CCN1C(=O)c2ccccc2C1=O`, the growth was 104%. In the case of `O=C1c2cccnc2-c2ncccc21`, the growth is reported as 99.6% [100 µM]. With `O=C(NC(CSSCC(NC(=O)OCc1ccccc1)C(=O)O)C(=O)O)OCc1ccccc1` (stereo not given) the growth was 94.8%. `CC(C)(C)C1CCC(=NO)CC1` (stereo not given) gave a growth of 102%. For `Cn1c(-c2ccccc2)cc(=O)cc1-c1ccccc1`, the growth was 121%. `COCCCNC1=C(C#N)C(=O)NC(c2cccs2)S1` (stereo not given) gave a growth of 84%. For `CCOC(=O)C1=C(C)NC(C)=C(C(=O)OCC)C1`, the growth was 109%. `N#CC1c2ccccc2C=CN1C(=O)c1ccccc1` (stereo not given) was tested, and the growth was 106% and 92.7%. With `CS/C(=C\c1ccc(C(=O)c2ccc(C)cc2)n1C)S(C)=O` (stereo not given) the growth was 63.8% [100 µM]. Work on `CCC(C)NC(=O)c1ccccc1C` (stereo not given) yielded a growth of 91.2%. `CC(=O)Nc1ccc2oc(=O)ccc2c1` was tested, and the growth was 94.6%. Work on `Nc1c(S(=O)(=O)O)cc(Br)c2c1C(=O)c1ccccc1C2=O` yielded a growth of 101%. `Cc1cnc(N)s1` showed a growth of 94.2%. With `COc1ccc(/C=C/C(=O)O)cc1OC` the growth was 106% and 103%. With `Nc1ccccc1SC(CC(=O)c1ccccc1)c1cccc([N+](=O)[O-])c1` (stereo not given) the growth was 96.5%. `O=C1c2ccccc2C(c2ccccc2)C1c1ccccc1` (stereo not given) showed a growth of 80.2%. With `CC1CC(O)CC(C)(C)C1.CC1CC(O)CC(C)(C)C1.CC1CC(O)CC(C)(C)C1.CC1CC(O)CC(C)(C)C1.[Ti]` (stereo not given) the growth was 93.6%. `O=C(O)C#Cc1ccc(Cl)cc1` was tested, and the growth was 104%. In the case of `O=S(=O)(O)c1ccc2cc(O)ccc2c1`, the growth is reported as 106%. Molecule `CC(=O)Oc1cc(C)c(OC(C)=O)c(C)c1C` has a growth of 95.8%. Molecule `Cc1c(Cl)cc(Cl)c(N)c1Cl` has a growth of 103%. `COc1ccc(COC=O)cc1` gave a growth of 109%. `COC(=O)CCOc1ccccc1` showed a growth of 96.6%.
